Sampled rows, rich in hits. Any-hit rate of the full collection: about 10%.
BAZ2B block: BAZ2B (human) inhibition; Q9UIF8; AlphaScreen BAZ2B-H3K14Ac peptide displacement; Potency, µM (highest dose often 114 µM), most hits filed as inhibitors; actives 4.4% (n = 360,000); further: nearly all actives have a fitted effect of over 60% in size
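In this displacement format the biotinylated H3(5-23) peptide acetylated at Lys14 serves as ligand at 50 nM, with BAZ2B at 50 nM in PBS pH 7.4 containing 0.01% Tween-20. Donor and acceptor beads are 10 ug/mL final.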
Six1-Eya2 blk: Six1/Eya2 interaction inhibition; AID 651725; AlphaScreen GST-Six1/His-Eya2 binding, biochemical; stronger effect = lower value; actives 0.56% (n = 360,000); Q15475+O00167; activity change, % (concentration not given with the values); in the data active means activity change below about -65%; inconclusive means mostly about -30% to -63%
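Homogeneous AlphaScreen proximity assay pairing GST-Six1 with His-tagged Eya2 (added as 5X mix: 250 nM and 500 nM) in 50 mM Tris pH 8.0, 300 mM NaCl, 1 mM TCEP. Glutathione donor and nickel acceptor beads; 1 h, 37 °C, dark.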
HP1b binding inh: blocks HP1-beta chromodomain binding to methylated histone tails; P83916; AlphaScreen HP1-beta / biotin-H3K9me3 peptide binding; Potency, µM (top dose mostly 114 µM), hits mostly inhibitors; actives 0.56% (n = 390,000); further: nearly all actives have a fitted effect of over 70% in size
Target sequence (P83916 whole entry, looked up): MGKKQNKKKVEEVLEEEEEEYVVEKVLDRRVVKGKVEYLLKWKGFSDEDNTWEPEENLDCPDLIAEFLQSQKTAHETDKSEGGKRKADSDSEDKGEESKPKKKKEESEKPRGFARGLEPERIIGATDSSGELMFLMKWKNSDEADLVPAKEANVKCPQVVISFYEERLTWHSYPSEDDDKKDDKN
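Compound inhibition of the preformed complex between 50 nM HP1-beta and 50 nM biotinylated H3K9me3 peptide was read by AlphaScreen. Buffer was PBS pH 7.4 with 0.01% Tween-20. Incubations ran 30 min at room temperature, with 10 ug/mL donor/acceptor beads.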
CtBP-E1A blk: inhibitors of CtBP/E1A interaction. AID 651724. AlphaScreen GST-E1A/His-CtBP binding, 1536-well; stronger effect = lower value. activity change, % (test concentration not listed). actives 0.49% (n = 340,000); in the data active means activity change below about -65%; inconclusive means mostly about -30% to -63%
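GST-E1A and His-tagged CtBP (125 nM each as 5X stock) were preincubated with pin-transferred compound for 2 h at 37 °C in the dark, then glutathione donor and nickel acceptor beads were added for 1 h before AlphaScreen reading.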
JMJD2A Tudor: JMJD2A Tudor domain (human) inhibition; O75164; AlphaScreen JMJD2A-Tudor / H3K4me3 peptide binding; Potency, µM (top dose mostly 114 µM), most hits filed as inhibitors; actives 4.4% (n = 390,000); AID 504339; further: nearly all actives have a fitted effect of over 50% in size
G9a inh: G9a (human) methyltransferase inhibition; Potency, µM (doses to about 102 µM), usual class: inhibitors; actives 8.8% (n = 350,000); Q96KQ7; G9a H3K9 monomethylation, AlphaScreen, 2 h; AID 504332; further: nearly all actives have a fitted effect of over 75% in size
Target sequence (Q96KQ7 913-1193 limits assumed): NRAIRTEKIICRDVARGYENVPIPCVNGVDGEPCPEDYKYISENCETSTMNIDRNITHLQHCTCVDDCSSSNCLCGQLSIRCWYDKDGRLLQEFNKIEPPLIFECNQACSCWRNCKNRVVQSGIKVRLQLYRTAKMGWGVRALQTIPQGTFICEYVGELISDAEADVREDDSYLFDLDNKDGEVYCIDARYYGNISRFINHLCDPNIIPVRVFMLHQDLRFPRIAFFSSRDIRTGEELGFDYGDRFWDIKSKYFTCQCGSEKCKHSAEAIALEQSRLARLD
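Enzyme 20 nM + cpd, 15 min RT; add b-H3K9 pep 500 nM / SAM 20 uM; 2 h RT; anti-H3K9me1 Ab 0.5 ug/mL + SA donor / anti-rabbit acceptor beads 20 ug/mL each, 10 min; AlphaScreen read.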
Each line names hits and unclear results; the compound was inactive in the other large screens. Unless noted, the call rests on the fitted dose curve; in most records, active means well fitted inhibition curve with a large enough effect; inconclusive means small, poorly fitted or top-dose-only effect; inactive means no such curve, though single readings can be large or run the other way.

O=C(c1csc(Nc2cccc3ccccc23)n1)N1CCCC1	BAZ2B block 39.8µM
Cc1cccc(C)c1Nc1nnc(SC/C(O)=C(\C#N)c2nc3ccccc3[nH]2)s1	G9a inh 14µM
CCOC(=O)N1CCN(C(=O)c2cccc(F)c2)CC1	none
O=C(/C=C/c1ccccc1)OCCCCN=C1NS(=O)(=O)c2ccccc21	JMJD2A Tudor 28µM (no result: G9a inh)
COc1ccc(OC)c2[nH]c(C(=O)O)cc12	JMJD2A Tudor 89.1µM, G9a inh inconclusive
Nc1n[nH]c(N)c1N=Nc1ccc(Cl)cc1Cl	BAZ2B block 32µM, JMJD2A Tudor 32µM, G9a inh inconclusive
CCS(=O)(=O)N1Cc2ccccc2CC1C(=O)Nc1nnc(SCc2ccc(C#N)cc2)s1 (stereo not given)	G9a inh 44.7µM
CCCn1c(N)c(N(CCOC)C(=O)c2ccc(C#N)cc2)c(=O)[nH]c1=O	G9a inh 71µM
COc1ccc(-n2c(Cn3nc(C(F)(F)F)cc3C)n[nH]c2=S)cc1	JMJD2A Tudor inconclusive, G9a inh 7.9µM
CC(C)CN1CCc2nc(N3CCN(C)CC3)ncc2C1	BAZ2B block inconclusive (no result: Six1-Eya2 blk, CtBP-E1A blk)
C=CCn1c(COc2ccc(Cl)cc2)nnc1SCc1ccc(C#N)cc1	JMJD2A Tudor inconclusive, G9a inh 28µM
Cc1[nH]c2ccccc2c1/C=N/Nc1nc(Nc2ccccc2)nc(N2CCOCC2)n1	BAZ2B block 40µM, JMJD2A Tudor inconclusive (no result: G9a inh)
O=C(c1cc2c(s1)CCC2)N1C(=O)c2ccccc2S1(=O)=O	BAZ2B block 50µM, JMJD2A Tudor inconclusive, G9a inh 40µM
COc1ccc(N2C(=O)CN=C2Nc2nc(C)cc(C)n2)cc1OC	BAZ2B block inconclusive, JMJD2A Tudor 79µM
CCOC(=O)CSc1nc2c(sc(=S)n2-c2ccccc2OC)c(=O)n1-c1ccccc1OC	none
Cc1ccc2oc3c(c(=O)c2c1)C(c1ccccc1F)N(CCCN(C)C)C3=O (stereo not given)	none (no result: Six1-Eya2 blk, CtBP-E1A blk)
O=C(O)c1cccc(Sc2ccc(Br)cc2C(=O)O)c1	none
O=C(NC1CCCCC1NC(=O)c1ccco1)c1ccco1 (stereo not given)	none
Cc1cc(C)cc(NC(=O)N2CCN(C)c3ncccc32)c1	none (no result: Six1-Eya2 blk, CtBP-E1A blk)
Cc1ccc(Nc2nc(N3CCOCC3)nc(N3CCOCC3)n2)cc1C	BAZ2B block inconclusive, G9a inh 50µM (no result: CtBP-E1A blk)
COC(C(=O)Nc1ccnn1C1CCN(Cc2cnn(C(C)C)c2)CC1)c1ccccc1 (stereo not given)	none
COc1ccc(NC(=O)N/C=C/c2ccco2)cc1	BAZ2B block inconclusive, JMJD2A Tudor inconclusive, G9a inh 10µM
CCOc1ccccc1C(=O)N(Cc1ccc(N(C)C)cc1)Cc1ccco1	BAZ2B block 35µM, HP1b binding inh inconclusive, JMJD2A Tudor 25µM, G9a inh 20µM (no result: Six1-Eya2 blk, CtBP-E1A blk)
COCCN1CC(C(=O)NCc2ccccc2-n2ccnc2C)CCC1=O (stereo not given)	none
Cc1ccc(S(=O)(=O)Nc2c(C(=O)O)[nH]c3ccccc23)cc1C	BAZ2B block inconclusive, G9a inh 16µM
COc1ccc(OC)c2[nH]c(C(=O)N/N=C/c3ccccc3O)cc12	Six1-Eya2 blk -73.7 (no result: CtBP-E1A blk)
O=C(CCc1nc(-c2ccccc2)no1)Nc1cccnc1	G9a inh 56µM
O=C1CCC(=O)N1OCCOc1ccc2c(c1)CCC2	none
COc1ccccc1NC(=O)Cc1nc(CCl)cs1	BAZ2B block 56µM, JMJD2A Tudor inconclusive, G9a inh 6.3µM
C=CCOc1c(Br)cc(CNc2nccs2)cc1OC	BAZ2B block inconclusive, JMJD2A Tudor inconclusive, G9a inh 11µM
CC(c1ccccc1)n1c(-c2ccncc2)n[nH]c1=S (stereo not given)	JMJD2A Tudor 18µM, G9a inh 2.5µM
Cc1cc(C(=O)CCC(=O)NCc2ccccc2F)c(C)s1	none
CC(C)(C)OC(=O)N[C@@H](CCCCNC(=O)OCc1ccccc1)c1nnc([C@H](CCCCNC(=O)OCc2ccccc2)NC(=O)OC(C)(C)C)o1	none (no result: CtBP-E1A blk)
CCN(Cc1ccccc1)c1ccc(/C=C(\C#N)c2ccccn2)cc1	G9a inh 50µM
Cc1cc(C(=S)N2CCOCC2)c(C)n1-c1ccc(Cl)cc1	BAZ2B block 50.1µM, HP1b binding inh 44.7µM, JMJD2A Tudor 28.2µM, G9a inh 3.16µM
CCOC(=O)CSc1nc2ccc(NC(=O)c3ccccc3F)cc2s1	none (no result: Six1-Eya2 blk, CtBP-E1A blk)
O=C1CCC/C1=C/Nc1cccc(F)c1	JMJD2A Tudor 50µM (no result: G9a inh)
O=c1cc(O)c2sc3nc(-c4cccnc4)cc(C(F)(F)F)c3c2[nH]1	BAZ2B block 56µM, Six1-Eya2 blk inconclusive, JMJD2A Tudor inconclusive, G9a inh inconclusive
CCCS(=O)(=O)N1CCN(Cc2ccc(OCc3ccccc3)c(OC)c2)CC1	HP1b binding inh inconclusive, JMJD2A Tudor 28µM (no result: BAZ2B block, G9a inh)
COc1ccc(-n2c(=S)[nH]c3sc4c(c3c2=O)CCN(C)C4)cc1	G9a inh 14µM (no result: Six1-Eya2 blk, HP1b binding inh, CtBP-E1A blk, JMJD2A Tudor)
CCN1CCN(c2ccc(S(=O)(=O)N3CCOCC3)cc2NC(=O)c2cc(Cl)nc3ccccc23)CC1	G9a inh 44.7µM
Cc1cc(C)n2cnnc2n1	none
COc1ccc(C(=O)C(C)OC(=O)C2CC3CCCC(C2)C3=O)cc1 (stereo not given)	none (no result: BAZ2B block, HP1b binding inh, JMJD2A Tudor, G9a inh)
O=[N+]([O-])c1cc(-c2cnc3ccccc3n2)ccc1Cl	none
CC1=Nc2ccccc2N=C(NC(=O)/C=C/C(=O)O)C1c1ccccc1 (stereo not given)	G9a inh 11µM
COc1cccc(C(=O)N2CCN(Cc3ccco3)CC2)c1OC	HP1b binding inh inconclusive, JMJD2A Tudor inconclusive
CCN(CC)c1ccc(/C=C(/C#N)C(=O)NCc2ccccc2)o1	G9a inh 11µM
CCCC(CCC)C(=O)Nc1cccc(-c2nc3cccnc3s2)c1C	BAZ2B block inconclusive, JMJD2A Tudor inconclusive, G9a inh inconclusive (no result: Six1-Eya2 blk, CtBP-E1A blk)
COc1c(CC=C(C)C)cc(C2CC(=O)c3c(O)cc(O)cc3O2)cc1CC=C(C)C (stereo not given)	JMJD2A Tudor inconclusive
C=CCNc1nc(C(=O)OCC(=O)NCc2cccc(Cl)c2)cs1	none
COc1ccc(NC2(c3ccc(Cl)cc3)C(=O)c3ccccc3C2=O)cc1	BAZ2B block 14µM, HP1b binding inh 14µM, JMJD2A Tudor 56µM, G9a inh 28µM
C/C(=N\Nc1ccc(Cl)c(C(=O)O)c1)c1cccs1	none (no result: G9a inh)
Nc1nnc(SCC(=O)Nc2cc(S(=O)(=O)N3CCOCC3)ccc2N2CCCC2)s1	none
COc1ccc(-c2sc3ccccc3c2-c2ccc(OCCN(C)C)cc2)cc1	HP1b binding inh inconclusive, CtBP-E1A blk inconclusive, JMJD2A Tudor 35.5µM (no result: BAZ2B block, G9a inh)
COCCNC(=O)c1cc(OC)c(OC)cc1[N+](=O)[O-]	none (no result: G9a inh)
Cc1cc(C(=O)Nc2cccc(/C=C/C(=O)O)c2)c(C)o1	G9a inh inconclusive
O=c1[nH]c2ccc(NC(=S)Nc3ccccc3Cl)cc2[nH]1	G9a inh 14µM
